Assay outcomes as filed in PubChem.
Most compounds without a hit are left out; they make up all but 2.4% or so of the library.
FEN1 inhibitor = qHTS Assay for the Inhibitors of Human Flap endonuclease 1 (FEN1) | P39748 | Recombinant FEN1 flap cleavage, fluorescence, 15 min | Potency, µM (doses to about 114 µM), inactives show at the top dose activity change, negative = inhibition, hits mostly inhibitors | actives 0.35% (n = 390,000) | AID 588795, 2011; note: potency is the fitted concentration of half-maximal effect; % is set by controls: 0 for no effect and ±100 for the full control effect; nearly all actives have a fitted effect of over 65% in size
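In this screen, 50 nM flap DNA substrate was added to 10 nM FEN1 pretreated with compound for 15 min at room temperature; cleavage was followed with reads at 0 and 15 min, and Hill fitting gave concentration–response parameters.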
Pol kappa inh = qHTS for Inhibitors of Polymerase Kappa; actives 0.53% (n = 400,000); Potency, µM (doses to about 107 µM), for inactives: top-dose activity, negative = inhibition, hits mostly inhibitors; purified Pol kappa, fluorescent DNA synthesis assay, 10 min; DNA polymerase kappa (Homo sapiens), Q9UBT6; note: potency is the fitted concentration of half-maximal effect; % is set by controls: 0 for no effect and ±100 for the full control effect
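Kinetic fluorescence readout at 0 and 10 min followed reaction start with substrate at 50 nM final. Beforehand, enzyme (10 nM Pol kappa) stood 15 min with compound at room temperature; buffer-only wells were negative controls.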
WRN helicase inh = qHTS for Inhibitors of WRN Helicase. Bifunctional 3'-5' exonuclease/ATP-dependent helicase WRN (Homo sapiens), Q14191. Potency, µM (series often up to 114 µM), inactives show top-dose activity change, negative = inhibition, hits mostly inhibitors. actives 0.46% (n = 360,000). AID 651768, 2012. WRN helicase unwinding, fluorescent forked duplex, kinetic; note: potency is the fitted concentration of half-maximal effect; % is set by controls: 0 for no effect and ±100 for the full control effect; nearly all actives have a fitted effect of over 55% in size
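Kinetic red-fluorescence monitoring (525/598 nm) tracks WRN helicase activity after 100 nM fluorophore-quencher forked duplex and 2 mM ATP are added to 20 nM enzyme pretreated 15 min at room temperature with compound.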
Pol beta inh-1 = qHTS Assay for Inhibitors of DNA Polymerase Beta | actives 1.3% (n = 340,000) | Potency, µM (series often up to 114 µM), for inactives: top-dose activity change, negative = inhibition, usual class: inhibitors | AID 485314, 2010 | P06746 | Pol beta primer extension/strand displacement, fluorescence kinetic; note: potency is the fitted concentration of half-maximal effect; % is set by controls: 0 for no effect and ±100 for the full control effect
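Human Pol beta at 10 nM; strand-displacement substrate 50 nM final. Compound exposure 15 min at room temperature before start, reaction 10 min at room temperature.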
POLH inh = qHTS for Inhibitors of Polymerase Eta | recombinant Pol eta, fluorescent DNA replication assay | Potency, µM (top dose mostly 114 µM), for inactives: top-dose activity change, negative = inhibition, actives largely listed as inhibitors | DNA polymerase eta (Homo sapiens), Q9Y253 | actives 1.2% (n = 390,000) | AID 588591, 2011; note: potency is the fitted concentration of half-maximal effect; % is set by controls: 0 for no effect and ±100 for the full control effect
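Pol eta (10 nM) was preincubated with compounds for 15 min at room temperature, after which fluorescent replication substrate (50 nM final) was added to start the reaction. Fluorescence was read kinetically at 0 and 10 min.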
Pol iota inh = qHTS for Inhibitors of Polymerase Iota; Pol iota fluorescent replication assay, 10 min; DNA polymerase iota (Homo sapiens), Q9UNA4; AID 588590, 2011; Potency, µM (highest dose often 115 µM), without a hit: top-dose activity, negative = inhibition, usual class: inhibitors; actives 1% (n = 390,000); note: potency is the fitted concentration of half-maximal effect
Target sequence (Q9UNA4 whole entry, looked up): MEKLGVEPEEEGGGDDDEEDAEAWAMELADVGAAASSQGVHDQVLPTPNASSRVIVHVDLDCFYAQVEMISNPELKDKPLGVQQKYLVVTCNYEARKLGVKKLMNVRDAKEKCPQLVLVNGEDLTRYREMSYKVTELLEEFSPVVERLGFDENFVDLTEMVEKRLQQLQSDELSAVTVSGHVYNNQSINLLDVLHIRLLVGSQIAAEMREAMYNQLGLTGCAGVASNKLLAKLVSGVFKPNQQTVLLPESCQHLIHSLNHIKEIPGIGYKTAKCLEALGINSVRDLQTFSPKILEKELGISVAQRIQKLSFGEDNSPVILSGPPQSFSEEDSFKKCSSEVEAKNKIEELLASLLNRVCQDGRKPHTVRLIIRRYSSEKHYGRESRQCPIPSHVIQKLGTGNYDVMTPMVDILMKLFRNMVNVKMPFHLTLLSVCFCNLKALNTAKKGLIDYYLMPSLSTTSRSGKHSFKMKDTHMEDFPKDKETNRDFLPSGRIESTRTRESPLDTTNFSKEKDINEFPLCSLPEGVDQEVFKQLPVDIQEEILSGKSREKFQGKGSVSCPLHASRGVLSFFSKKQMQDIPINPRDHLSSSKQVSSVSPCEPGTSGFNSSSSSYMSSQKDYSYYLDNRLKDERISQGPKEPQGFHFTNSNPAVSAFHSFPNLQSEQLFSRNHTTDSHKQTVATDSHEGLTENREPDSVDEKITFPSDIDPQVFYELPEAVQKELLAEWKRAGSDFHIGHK
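Fluorescent replication assay read twice, at 0 min and 10 min after adding 50 nM (final) substrate. Enzyme (10 nM) and compounds were first incubated 15 min at room temperature; enzyme-free buffer wells were negative controls.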
Pol beta inh-2 = Inhibitors of DNA Polymerase Beta: Hit validation | shares compounds with Pol beta inh-1 | AID 540280, 2011 | Potency, µM, most hits filed as inhibitors | Pol beta primer extension/strand displacement, fluorescence kinetic | actives 87% (n = 250); calls by dose curve; note: potency is the fitted concentration of half-maximal effect
Klenow inh = Inhibitors of DNA Polymerase Beta: Hit Validation in Klenow Fragment Assay. activity change, negative = inhibition, % at 57.1 µM. Klenow exo- polymerase counter-screen, fluorescent DNA substrate. 250 tested, under 10 active. shares compounds with Pol beta inh-1
HIV RT counter = Inhibitors of DNA Polymerase Beta: Hit Validation in HIV-RT Assay. activity % (negative = inhibition, positive = activation), % at 57.1 µM. AID 540301, 2011. shares compounds with Pol beta inh-1. 250 tested, under 10 active. HIV-1 RT polymerase activity, counter-screen
POLB inh gel = Inhibitors of DNA Polymerase Beta: Hit Validation in Radiolabeled Extension Assay; shares compounds with Pol beta inh-1; inhibition, % at 10 µM; actives 91% (n = 110); AID 540325, 2011; radiolabeled primer extension gel assay, phosphorimager;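 active = inhibition at 10 µM of 30% or more; inconclusive = no clear call, values can overlap the other calls; inactive = inhibition at 10 µM under 30%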
An asterisk follows results filed as active; ? = inconclusive; . = no result shown; [ ] = remark or other dose. Unless noted, calls come from the whole dose curve; as a rule, active = well fitted curve in the direction sought with a large enough effect; inconclusive = small, poorly fitted or top-dose-only effect, or another doubt; inactive = no such curve, though single readings can be large; an effect the other way counts as inactive or inconclusive.

SMILES | FEN1 inhibitor | Pol kappa inh | WRN helicase inh | Pol beta inh-1 | POLH inh | Pol iota inh | Pol beta inh-2 | Klenow inh | HIV RT counter | others
Cc1cc(C)cc(-n2c(SCC(=O)NCc3ccc4c(c3)OCO4)nc3ccccc3c2=O)c1 | -3% | -24% | 1% | -8% | -21% | -2% | . | . | .
COc1ccc(Cc2nnc(NC(=O)Cc3cccs3)s2)cc1OC | -19% | 79µM* | ? | 8.9µM* | 6.3µM* | ? | ? | -25 | 42
c1coc(-c2nn3c(-c4ccco4)nnc3s2)c1 | -2% | ? | ? | 28µM* | ? | ? | . | . | .
O=C(NC(=S)Nc1ccc(NC(=O)c2cccs2)cc1)c1ccco1 | -3% | -21% | -24% | -1% | -17% | -3% | . | . | .
O=C(CCCN1C(=O)/C(=C/c2cccs2)SC1=S)Nc1cc([N+](=O)[O-])ccc1O | -11% | -16% | -9% | 2% | -17% | 30% | . | . | .
O=C(CCS(=O)(=O)c1ccc(Br)cc1)NC1CCCCCC1 | -1% | -4% | -13%[11.6 µM] | ? | 25µM* | 15% | . | . | .
Cc1cccc(CNC(=O)CN2C(=O)CCCc3ccccc32)c1 | 3% | 1% | . | -2% | 15% | -3% | . | . | .
COc1ccccc1CNC(=O)COCc1cc(-c2ccc3c(c2)OCO3)on1 | -12% | -23% | . | 7% | -20% | 0% | . | . | .
NC(=O)c1c(NC(=O)CN2CCN(S(=O)(=O)c3ccccc3)CC2)sc2c1CCC2 | -12% | ? | ? | . | ? | 13µM* | . | . | .
COc1ccccc1N1CCN(S(=O)(=O)c2cc(C(=O)Nc3ccc(Oc4ccccc4)cc3)ccc2F)CC1 | 10% | -6%[60.1 µM] | . | -5% | -15% | 15% | . | . | .
O=C(CSc1ncccn1)N1CCCc2ccccc21 | 5% | -6% | 10% | 15% | -21% | 113% | . | . | .
CC(C)c1ccc(NC(=O)C(Cc2ccccc2)NS(=O)(=O)c2ccc3c(c2)CCC(=O)N3)cc1 (centres undefined) | 10% | -1% | . | 32% | -13% | 24% | . | . | .
O=C(Cc1cccs1)Nc1nnc(SCc2cccc3ccccc23)s1 | 1% | 50µM* | -8%[11.6 µM] | 8.9µM* | ? | 22µM* | 28* | -18 | 24 | POLB inh gel=71*
COCCOC(=O)C1=C(C)NC2(O)c3ccccc3C(=O)C12O (centres undefined) | 15% | 4%[60.1 µM] | -1% | -1% | -2% | 32µM* | . | . | .
COc1ccc2cc3cc(C(=O)Nc4ccc5c(c4)OCCO5)oc3nc2c1 | -12% | -13% | -32%[57.1 µM] | 13µM* | 11µM* | ? | ? | 8 | 27
Cc1c(C(=O)N2CCC(C)CC2)c(S(=O)(=O)Nc2ccc(OC(F)(F)F)cc2)c(C)n1C | 4% | -5%[60.1 µM] | . | -2% | -3% | 12% | . | . | .
Cc1cc2[nH]c(=O)c(=O)[nH]c2cc1S(=O)(=O)N1CCN(c2cccc(Cl)c2)CC1 | 16% | -18% | 2%[11.6 µM] | 35µM* | 0% | ? | . | . | .
